# PubChem BioAssay AID1347419 (Sanford-Burnham Center for Chemical Genomics, 2020)
# Screen size: about 99,000 compounds; about 820 (0.83%) were called active. Shown is part of a subset that was picked to be rich in actives. A number with no mark means an inactive call.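 How the source made its calls: active means Z-score of -3 or lower, scaled per plate to the spread of control and sample wells; inactive means z-score above -3.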
# Target: Protein-tyrosine kinase 2-beta (Homo sapiens) (UniProt Q14289)
# Sequence (Q14289 whole entry, looked up): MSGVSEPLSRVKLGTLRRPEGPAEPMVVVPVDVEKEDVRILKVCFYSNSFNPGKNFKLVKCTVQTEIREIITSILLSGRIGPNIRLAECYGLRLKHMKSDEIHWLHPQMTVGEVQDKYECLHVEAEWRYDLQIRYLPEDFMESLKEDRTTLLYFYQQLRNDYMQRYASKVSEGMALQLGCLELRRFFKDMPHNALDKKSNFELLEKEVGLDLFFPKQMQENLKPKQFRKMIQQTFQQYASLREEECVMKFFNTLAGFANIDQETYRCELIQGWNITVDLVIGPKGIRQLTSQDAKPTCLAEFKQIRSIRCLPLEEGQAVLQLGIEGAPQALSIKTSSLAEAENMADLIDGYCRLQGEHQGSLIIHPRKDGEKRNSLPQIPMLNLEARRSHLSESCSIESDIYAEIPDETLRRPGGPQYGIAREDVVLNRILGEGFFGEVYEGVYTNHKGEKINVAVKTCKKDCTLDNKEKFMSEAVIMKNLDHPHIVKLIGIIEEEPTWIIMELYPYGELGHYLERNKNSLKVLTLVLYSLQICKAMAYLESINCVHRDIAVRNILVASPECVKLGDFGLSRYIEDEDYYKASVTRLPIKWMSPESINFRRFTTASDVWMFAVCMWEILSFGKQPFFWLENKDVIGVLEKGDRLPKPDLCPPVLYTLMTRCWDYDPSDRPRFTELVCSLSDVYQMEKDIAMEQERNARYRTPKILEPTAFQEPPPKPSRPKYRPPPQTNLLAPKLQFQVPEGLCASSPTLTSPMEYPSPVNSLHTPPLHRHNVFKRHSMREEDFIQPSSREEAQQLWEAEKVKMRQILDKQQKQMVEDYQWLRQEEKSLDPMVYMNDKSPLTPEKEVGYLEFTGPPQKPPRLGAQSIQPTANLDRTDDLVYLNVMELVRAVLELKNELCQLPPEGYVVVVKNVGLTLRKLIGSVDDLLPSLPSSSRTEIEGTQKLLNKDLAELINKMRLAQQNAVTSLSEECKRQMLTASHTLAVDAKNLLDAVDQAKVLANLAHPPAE
# Test: Pyk2 FERM oligomerization blockers – Q293 cells, FERM NanoBiT luminescence, HTS, primary screen (AID 1347419);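 further: the deposit names both 25 µM and 10 µM; negative z-score means lost luminescence so less FERM oligomerization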
# Set-up: dose or concentration left out as unconfirmed
# Conditions: stronger effect = lower value
row,Compound,z-score
1,CN(C)c1ccc(/C=C2\CC3C4CC=C5CC(O)CCC5(C)C4CCC3(C)C2=O)cc1 (stereo not given),-0.08
2,CC(=O)c1c(O)n(C2CCCCCC2)c(=O)[nH]c1=O,0.12
3,O=C(COC(=O)c1ccccc1)Nc1ccc(Cl)cc1C(=O)c1ccccc1,0.02
4,CCC(=NCc1ccco1)c1c(O)n(Cc2ccccc2)c(=O)[nH]c1=O,-0.23
5,CCC(=NCCc1ccccc1)c1c(O)n(C2CCCCC2)c(=O)[nH]c1=O,-3.36 (active)
